Experiment [1] has as its target Serine/threonine-protein kinase SIK1 (Homo sapiens) (UniProt P57059). The following applies: at 10 µM.
For experiment [2], the target named is SRSF protein kinase 1 (Homo sapiens) (UniProt Q96SB4). The following applies: at 1 µM.
The target is the same in experiment [3]. The following applies: at 10 µM.
In experiment [4] the target is SRSF protein kinase 2 (Homo sapiens) (UniProt P78362). The following applies: at 1 µM.
The target is the same in experiment [5]. As to conditions: at 10 µM.
The target in experiment [6] is Serine/threonine-protein kinase 33 (Homo sapiens) (UniProt Q9BYT3). The following applies: at 1 µM.
The target is the same in experiment [7]. The following applies: at 10 µM.
For experiment [8], the target named is Serine/threonine-protein kinase PLK2 (Homo sapiens) (UniProt Q9NYY3). The following applies: at 1 µM.
The target is the same in experiment [9]. The following applies: at 10 µM.
The target of experiment [10] is Tyrosine-protein kinase SYK (Homo sapiens) (UniProt P43405). The following applies: at 1 µM.
Experiment [11] has the same target. The following applies: at 10 µM.
The target in experiment [12] is T1, Mitogen-activated protein kinase kinase kinase 7 (Homo sapiens) (UniProt O43318).
T1 sequence (whole entry): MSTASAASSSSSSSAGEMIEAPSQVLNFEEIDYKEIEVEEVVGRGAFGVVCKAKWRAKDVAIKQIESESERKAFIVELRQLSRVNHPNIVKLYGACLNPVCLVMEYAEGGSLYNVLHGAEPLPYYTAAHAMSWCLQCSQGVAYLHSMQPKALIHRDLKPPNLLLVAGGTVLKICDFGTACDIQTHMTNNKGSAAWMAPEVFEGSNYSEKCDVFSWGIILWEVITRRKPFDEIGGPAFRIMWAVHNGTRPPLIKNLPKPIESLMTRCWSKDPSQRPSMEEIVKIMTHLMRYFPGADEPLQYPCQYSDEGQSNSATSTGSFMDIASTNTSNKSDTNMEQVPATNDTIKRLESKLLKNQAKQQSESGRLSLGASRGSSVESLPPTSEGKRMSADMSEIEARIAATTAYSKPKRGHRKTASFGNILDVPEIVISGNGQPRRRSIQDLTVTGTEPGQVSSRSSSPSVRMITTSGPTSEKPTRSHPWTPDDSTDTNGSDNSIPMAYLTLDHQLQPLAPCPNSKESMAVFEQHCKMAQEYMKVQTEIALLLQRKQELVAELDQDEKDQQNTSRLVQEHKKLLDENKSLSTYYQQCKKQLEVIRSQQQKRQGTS
As to conditions: at 1 µM.

Experiment [13] addresses T1, Mitogen-activated protein kinase kinase kinase 7 (Homo sapiens). The following applies: at 10 µM.
Experiment [14] has as its target T2, Serine/threonine-protein kinase TAO1 (Homo sapiens) (UniProt Q7L7X3).
T2 sequence (whole entry): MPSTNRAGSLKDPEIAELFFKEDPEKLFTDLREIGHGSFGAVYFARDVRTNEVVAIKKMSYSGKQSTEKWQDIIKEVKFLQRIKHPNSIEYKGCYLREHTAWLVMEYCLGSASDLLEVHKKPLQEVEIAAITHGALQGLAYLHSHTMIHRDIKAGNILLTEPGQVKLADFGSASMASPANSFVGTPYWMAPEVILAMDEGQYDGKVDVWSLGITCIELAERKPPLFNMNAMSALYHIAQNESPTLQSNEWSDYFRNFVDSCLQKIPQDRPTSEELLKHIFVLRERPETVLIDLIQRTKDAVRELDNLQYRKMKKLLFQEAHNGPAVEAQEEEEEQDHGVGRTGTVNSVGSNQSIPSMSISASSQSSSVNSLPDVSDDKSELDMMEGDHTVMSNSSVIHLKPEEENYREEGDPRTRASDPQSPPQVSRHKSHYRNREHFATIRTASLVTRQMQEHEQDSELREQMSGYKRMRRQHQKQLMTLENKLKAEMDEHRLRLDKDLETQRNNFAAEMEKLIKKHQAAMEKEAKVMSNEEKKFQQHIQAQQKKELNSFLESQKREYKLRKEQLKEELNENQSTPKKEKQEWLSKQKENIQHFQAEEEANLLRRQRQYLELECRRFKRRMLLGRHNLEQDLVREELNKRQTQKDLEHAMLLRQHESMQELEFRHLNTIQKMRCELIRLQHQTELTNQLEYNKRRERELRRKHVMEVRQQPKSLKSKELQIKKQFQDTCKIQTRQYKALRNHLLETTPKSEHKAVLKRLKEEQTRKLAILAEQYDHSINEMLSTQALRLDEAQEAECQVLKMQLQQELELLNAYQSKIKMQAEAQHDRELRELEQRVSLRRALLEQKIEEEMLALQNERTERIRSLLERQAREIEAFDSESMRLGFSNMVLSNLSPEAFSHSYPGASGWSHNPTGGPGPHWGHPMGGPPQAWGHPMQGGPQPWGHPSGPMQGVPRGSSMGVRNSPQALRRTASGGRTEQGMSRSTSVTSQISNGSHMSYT
The following applies: at 1 µM.

For experiment [15], the target named is T2, Serine/threonine-protein kinase TAO1 (Homo sapiens). The following applies: at 10 µM.
Experiment [16] addresses T3, Serine/threonine-protein kinase TAO2 (Homo sapiens) (UniProt Q9UL54).
T3 sequence (whole entry): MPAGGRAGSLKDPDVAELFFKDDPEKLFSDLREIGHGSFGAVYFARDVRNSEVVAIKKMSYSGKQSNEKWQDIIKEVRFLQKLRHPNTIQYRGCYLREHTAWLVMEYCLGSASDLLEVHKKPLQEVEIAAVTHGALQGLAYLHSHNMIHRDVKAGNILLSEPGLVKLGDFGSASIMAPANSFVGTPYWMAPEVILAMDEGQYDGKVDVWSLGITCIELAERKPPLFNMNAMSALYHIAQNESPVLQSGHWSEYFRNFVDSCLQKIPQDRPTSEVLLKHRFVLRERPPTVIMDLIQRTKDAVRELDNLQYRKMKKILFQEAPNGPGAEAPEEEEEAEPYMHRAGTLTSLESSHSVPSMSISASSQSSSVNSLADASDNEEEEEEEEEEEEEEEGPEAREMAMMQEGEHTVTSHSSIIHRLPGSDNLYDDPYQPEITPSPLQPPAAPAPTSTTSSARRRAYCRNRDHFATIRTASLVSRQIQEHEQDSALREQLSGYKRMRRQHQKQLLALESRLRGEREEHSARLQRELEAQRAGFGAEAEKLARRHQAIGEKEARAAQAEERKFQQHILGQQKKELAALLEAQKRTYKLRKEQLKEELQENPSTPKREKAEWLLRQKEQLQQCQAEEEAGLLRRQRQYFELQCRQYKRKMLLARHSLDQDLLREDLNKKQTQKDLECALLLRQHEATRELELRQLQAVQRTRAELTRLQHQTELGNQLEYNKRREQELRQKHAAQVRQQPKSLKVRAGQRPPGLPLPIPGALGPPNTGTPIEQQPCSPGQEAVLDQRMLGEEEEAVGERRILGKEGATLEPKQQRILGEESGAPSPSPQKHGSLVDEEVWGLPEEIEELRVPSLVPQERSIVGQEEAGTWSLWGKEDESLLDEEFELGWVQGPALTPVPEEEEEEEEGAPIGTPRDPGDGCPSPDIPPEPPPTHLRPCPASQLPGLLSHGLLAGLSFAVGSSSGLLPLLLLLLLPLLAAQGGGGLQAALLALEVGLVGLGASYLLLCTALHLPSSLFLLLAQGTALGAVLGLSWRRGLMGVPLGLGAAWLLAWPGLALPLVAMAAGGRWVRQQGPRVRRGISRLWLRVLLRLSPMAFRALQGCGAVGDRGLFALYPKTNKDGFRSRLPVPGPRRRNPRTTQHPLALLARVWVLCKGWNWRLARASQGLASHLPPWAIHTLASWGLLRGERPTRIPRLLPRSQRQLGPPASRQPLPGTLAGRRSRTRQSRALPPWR
As to conditions: at 1 µM.

Experiment [17] addresses T3, Serine/threonine-protein kinase TAO2 (Homo sapiens). The following applies: at 10 µM.
The target in experiment [18] is T4, Serine/threonine-protein kinase TAO3 (Homo sapiens) (UniProt Q9H2K8).
T4 sequence (whole entry): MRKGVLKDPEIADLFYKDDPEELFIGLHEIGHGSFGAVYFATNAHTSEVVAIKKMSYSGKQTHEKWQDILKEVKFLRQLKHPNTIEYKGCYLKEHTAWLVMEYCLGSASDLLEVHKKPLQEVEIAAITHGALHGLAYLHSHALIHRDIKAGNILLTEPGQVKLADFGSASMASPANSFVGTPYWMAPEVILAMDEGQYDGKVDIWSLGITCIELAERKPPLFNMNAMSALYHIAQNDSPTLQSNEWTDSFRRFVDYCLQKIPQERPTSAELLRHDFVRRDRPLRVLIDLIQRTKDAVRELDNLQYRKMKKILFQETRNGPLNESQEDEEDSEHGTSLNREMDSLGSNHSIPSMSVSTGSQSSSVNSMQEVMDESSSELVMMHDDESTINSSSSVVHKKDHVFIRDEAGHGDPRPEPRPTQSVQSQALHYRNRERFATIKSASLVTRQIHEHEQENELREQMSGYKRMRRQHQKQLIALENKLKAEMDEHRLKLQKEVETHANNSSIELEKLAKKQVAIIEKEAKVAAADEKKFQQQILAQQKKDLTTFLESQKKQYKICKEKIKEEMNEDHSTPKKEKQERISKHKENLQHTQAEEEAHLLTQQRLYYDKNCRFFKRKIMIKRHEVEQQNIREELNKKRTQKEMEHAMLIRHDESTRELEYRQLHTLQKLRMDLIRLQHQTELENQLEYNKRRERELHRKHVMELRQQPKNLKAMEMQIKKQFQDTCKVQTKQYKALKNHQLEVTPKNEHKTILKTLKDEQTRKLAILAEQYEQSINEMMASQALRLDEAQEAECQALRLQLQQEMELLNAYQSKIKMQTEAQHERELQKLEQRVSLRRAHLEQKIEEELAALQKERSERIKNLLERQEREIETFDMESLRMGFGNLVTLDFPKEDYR
The following applies: at 1 µM.

The target in experiment [19] is T4, Serine/threonine-protein kinase TAO3 (Homo sapiens). The following applies: at 10 µM.
For experiment [20], the target named is T5, Serine/threonine-protein kinase TBK1 (Homo sapiens) (UniProt Q9UHD2).
T5 sequence (whole entry): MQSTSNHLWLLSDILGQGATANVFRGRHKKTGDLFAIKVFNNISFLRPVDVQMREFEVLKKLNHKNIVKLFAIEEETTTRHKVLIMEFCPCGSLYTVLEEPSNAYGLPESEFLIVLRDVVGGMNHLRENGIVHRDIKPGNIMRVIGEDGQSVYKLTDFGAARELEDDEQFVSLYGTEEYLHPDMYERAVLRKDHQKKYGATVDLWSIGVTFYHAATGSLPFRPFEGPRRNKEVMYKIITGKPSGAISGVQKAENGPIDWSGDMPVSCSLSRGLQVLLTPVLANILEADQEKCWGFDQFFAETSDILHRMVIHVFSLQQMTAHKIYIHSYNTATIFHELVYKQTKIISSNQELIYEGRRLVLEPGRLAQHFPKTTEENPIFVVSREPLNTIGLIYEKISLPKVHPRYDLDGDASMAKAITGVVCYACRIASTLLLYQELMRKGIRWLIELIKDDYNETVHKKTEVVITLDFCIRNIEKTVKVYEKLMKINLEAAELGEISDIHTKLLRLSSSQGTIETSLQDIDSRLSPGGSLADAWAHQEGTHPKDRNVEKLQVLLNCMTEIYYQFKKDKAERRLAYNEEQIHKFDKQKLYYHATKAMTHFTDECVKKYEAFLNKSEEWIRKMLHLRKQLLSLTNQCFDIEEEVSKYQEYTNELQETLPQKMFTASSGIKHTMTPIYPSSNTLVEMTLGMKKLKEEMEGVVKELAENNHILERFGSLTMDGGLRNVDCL
The following applies: at 1 µM.

SRSF protein kinase 2 (Homo sapiens), sequence (P78362 whole entry, looked up): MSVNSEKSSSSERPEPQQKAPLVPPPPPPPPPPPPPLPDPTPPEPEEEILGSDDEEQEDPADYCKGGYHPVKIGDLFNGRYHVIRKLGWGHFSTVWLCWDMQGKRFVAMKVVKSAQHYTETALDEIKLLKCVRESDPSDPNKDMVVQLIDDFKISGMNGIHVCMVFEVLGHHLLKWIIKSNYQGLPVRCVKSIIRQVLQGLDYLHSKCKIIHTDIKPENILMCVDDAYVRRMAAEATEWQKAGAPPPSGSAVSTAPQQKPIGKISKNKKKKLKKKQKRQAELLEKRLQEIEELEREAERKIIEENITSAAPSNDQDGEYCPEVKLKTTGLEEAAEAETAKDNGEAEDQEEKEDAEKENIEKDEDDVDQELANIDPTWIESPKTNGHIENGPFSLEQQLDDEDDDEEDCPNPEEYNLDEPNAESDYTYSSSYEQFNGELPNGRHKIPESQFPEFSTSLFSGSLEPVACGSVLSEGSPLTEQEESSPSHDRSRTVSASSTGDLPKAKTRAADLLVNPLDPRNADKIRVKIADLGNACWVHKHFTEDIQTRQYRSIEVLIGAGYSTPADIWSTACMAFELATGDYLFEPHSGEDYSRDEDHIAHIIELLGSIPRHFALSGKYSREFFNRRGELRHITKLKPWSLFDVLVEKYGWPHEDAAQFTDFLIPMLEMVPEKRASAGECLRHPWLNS
SRSF protein kinase 1 (Homo sapiens), sequence (Q96SB4 whole entry): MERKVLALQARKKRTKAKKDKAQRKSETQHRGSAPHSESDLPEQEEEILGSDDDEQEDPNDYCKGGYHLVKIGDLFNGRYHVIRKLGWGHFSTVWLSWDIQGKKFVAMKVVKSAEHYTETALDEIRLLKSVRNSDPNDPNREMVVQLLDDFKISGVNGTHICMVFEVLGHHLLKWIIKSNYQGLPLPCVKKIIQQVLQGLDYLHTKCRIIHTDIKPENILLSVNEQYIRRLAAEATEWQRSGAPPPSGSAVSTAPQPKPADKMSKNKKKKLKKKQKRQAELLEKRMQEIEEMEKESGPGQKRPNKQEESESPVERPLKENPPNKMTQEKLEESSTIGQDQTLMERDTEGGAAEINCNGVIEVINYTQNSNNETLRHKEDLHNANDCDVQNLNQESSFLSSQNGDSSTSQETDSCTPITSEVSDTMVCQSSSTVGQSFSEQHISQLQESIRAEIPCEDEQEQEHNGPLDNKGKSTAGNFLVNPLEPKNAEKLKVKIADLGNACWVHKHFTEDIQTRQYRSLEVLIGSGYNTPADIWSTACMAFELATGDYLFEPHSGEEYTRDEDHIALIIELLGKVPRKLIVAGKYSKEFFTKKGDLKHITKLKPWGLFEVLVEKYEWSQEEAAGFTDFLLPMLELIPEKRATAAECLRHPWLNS
Serine/threonine-protein kinase PLK2 (Homo sapiens), sequence (Q9NYY3 whole entry, looked up): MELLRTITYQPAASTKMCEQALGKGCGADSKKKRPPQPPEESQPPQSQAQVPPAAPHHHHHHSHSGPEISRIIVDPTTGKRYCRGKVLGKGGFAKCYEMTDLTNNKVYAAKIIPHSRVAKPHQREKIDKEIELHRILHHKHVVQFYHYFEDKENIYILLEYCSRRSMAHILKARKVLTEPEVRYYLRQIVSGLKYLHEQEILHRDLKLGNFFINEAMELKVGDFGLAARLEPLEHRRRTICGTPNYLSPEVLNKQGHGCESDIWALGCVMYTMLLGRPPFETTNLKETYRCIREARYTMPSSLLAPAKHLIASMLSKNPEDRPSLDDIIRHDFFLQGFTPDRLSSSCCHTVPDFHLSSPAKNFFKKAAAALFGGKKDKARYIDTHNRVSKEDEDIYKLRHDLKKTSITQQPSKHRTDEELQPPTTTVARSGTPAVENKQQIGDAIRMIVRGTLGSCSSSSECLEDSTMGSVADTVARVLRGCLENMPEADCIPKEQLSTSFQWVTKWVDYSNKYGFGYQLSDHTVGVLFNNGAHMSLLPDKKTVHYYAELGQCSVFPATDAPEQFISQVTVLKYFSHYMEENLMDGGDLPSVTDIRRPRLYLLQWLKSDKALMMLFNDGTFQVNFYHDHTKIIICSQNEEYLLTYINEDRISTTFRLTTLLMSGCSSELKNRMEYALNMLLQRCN
Serine/threonine-protein kinase 33 (Homo sapiens), sequence (Q9BYT3 whole entry, looked up): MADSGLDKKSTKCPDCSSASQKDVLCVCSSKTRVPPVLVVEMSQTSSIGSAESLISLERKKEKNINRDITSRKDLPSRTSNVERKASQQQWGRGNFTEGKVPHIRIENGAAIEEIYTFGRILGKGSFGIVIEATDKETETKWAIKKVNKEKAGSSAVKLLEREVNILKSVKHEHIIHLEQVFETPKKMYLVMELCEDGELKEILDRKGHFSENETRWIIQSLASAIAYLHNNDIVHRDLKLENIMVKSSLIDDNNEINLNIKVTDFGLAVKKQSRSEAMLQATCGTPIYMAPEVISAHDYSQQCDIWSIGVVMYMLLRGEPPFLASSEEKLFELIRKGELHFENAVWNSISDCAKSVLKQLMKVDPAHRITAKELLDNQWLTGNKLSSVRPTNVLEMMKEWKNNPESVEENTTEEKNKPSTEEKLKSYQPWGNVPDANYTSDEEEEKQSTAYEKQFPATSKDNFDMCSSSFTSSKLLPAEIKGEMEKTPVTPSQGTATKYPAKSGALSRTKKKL
Serine/threonine-protein kinase SIK1 (Homo sapiens), sequence (P57059 whole entry): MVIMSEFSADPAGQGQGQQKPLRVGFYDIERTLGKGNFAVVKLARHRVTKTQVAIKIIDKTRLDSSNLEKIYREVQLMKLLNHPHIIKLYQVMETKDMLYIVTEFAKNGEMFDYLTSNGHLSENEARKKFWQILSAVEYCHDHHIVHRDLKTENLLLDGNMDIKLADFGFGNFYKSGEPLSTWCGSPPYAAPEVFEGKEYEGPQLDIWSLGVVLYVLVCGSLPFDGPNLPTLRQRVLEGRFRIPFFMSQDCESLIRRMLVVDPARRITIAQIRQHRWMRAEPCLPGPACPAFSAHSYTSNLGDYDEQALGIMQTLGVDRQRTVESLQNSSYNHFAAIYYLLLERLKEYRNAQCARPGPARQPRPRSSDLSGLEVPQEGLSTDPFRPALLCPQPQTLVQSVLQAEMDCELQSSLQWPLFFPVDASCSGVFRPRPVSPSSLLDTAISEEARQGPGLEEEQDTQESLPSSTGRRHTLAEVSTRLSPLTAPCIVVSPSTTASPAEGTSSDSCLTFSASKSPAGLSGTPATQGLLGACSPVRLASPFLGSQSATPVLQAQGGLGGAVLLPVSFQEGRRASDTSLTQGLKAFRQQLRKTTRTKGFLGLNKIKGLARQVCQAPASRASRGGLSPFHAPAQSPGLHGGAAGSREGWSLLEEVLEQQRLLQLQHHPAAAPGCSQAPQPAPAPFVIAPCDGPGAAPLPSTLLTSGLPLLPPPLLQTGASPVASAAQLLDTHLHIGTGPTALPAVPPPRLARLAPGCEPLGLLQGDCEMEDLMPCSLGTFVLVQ

In the case of `COc1cc2ncnc(N3CCN(C(=O)Nc4ccc(Oc5ccccc5)cc4)CC3)c2cc1OC`, the residual activity is 87% in experiment [1]; 103% in experiment [2]; 105% in [3]; 102% in experiment [4]; 95% in [5]; 88% in experiment [6]. Moreover, the residual activity was determined as 96% in experiment [7]; 107% in experiment [8]; 101% in [9]; 101% in experiment [10]; 83% in experiment [11]; 85% in experiment [12]. The residual activity came out at 82% in experiment [13]; 94% in experiment [14]; 78% in experiment [15]; 95% in experiment [16]; 64% in experiment [17]; 85% in [18]. The residual activity in experiment [19] was 77%; in experiment [20], 57%.

In the case of `O=C1Nc2cc(Br)ccc2/C1=C1/Nc2ccccc2/C1=N\O`, the residual activity in experiment [1] is 8%; in experiment [2], 98%; in experiment [3], 84%; in experiment [4] it was 88%; in experiment [5], 70%; in [6], 73%. For the same molecule, the residual activity stood at 72% in [7]; 97% in [8]; 96% in [9]; 70% in [10]; 37% in [11]; 89% in experiment [12]. The residual activity in experiment [13] stood at 81%; in experiment [14], 68%; in experiment [15], 58%; in [16] it was 75%; in [17], 91%; in experiment [18], 68%. Besides, the residual activity in [19] turned out to be 82%; in [20], 8%.

For the molecule `Cc1nc(-c2ccccc2)c(-c2ccncc2)o1`, the residual activity worked out at 100% in experiment [1]; 111% in [2]; 109% in experiment [3]; 98% in experiment [4]; 81% in experiment [5]; 103% in experiment [6]. In addition, the residual activity in [7] was 102%; in experiment [8], 108%; in experiment [9] it was 104%; in experiment [10], 112%; in [11], 116%; in experiment [12], 103%. Moreover, the residual activity in experiment [13] is 97%; in experiment [14], 103%; in [15], 79%; in [16], 120%; in experiment [17], 108%; in experiment [18], 107%. Also, the results for the residual activity in experiment [19] and in experiment [20] were 101% and 102%, respectively.

Values taken from ChEMBL document CHEMBL2218924, “A broad activity screen in support of a chemogenomic map for kinase signalling research and drug discovery” (Biochem J, 2013).
